Assay results reported in PubChem BioAssay AID1159580 (chemical genetic matrix, 2015).
The campaign covered roughly 5,500 compounds. About 2,000 (36%) were called active. Roughly 18% stayed inconclusive and do not appear here. Cut-off read from the data, not from the text of the source: active = normalized growth mostly below about 0.91 (no sharp cut-off); inconclusive = no clear call, values can overlap the other calls; inactive = mostly above about 0.92. The list shows a part of the results.

Experiment: chemical genetic growth profiling, strain panel (AID 1159580);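 note: tested at 20 µM; growth read once vehicle control cultures reached saturation at 30 °C; 1 = growth at the plate median or of vehicle wells; lower values mean less growth of the strain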
Details: growth OD
[1] = S. cerevisiae deletion strains, locus YBR229C, strain ROT2, stronger effect = lower value
[2] = S. cerevisiae deletion strains, locus YDL101C, strain DUN1, stronger effect = lower value
[3] = S. cerevisiae deletion strains, locus YDR150W, strain NUM1, stronger effect = lower value
[4] = S. cerevisiae deletion strains, locus YEL061C, strain CIN8, stronger effect = lower value
[5] = S. cerevisiae deletion strains, locus YHR030C, strain SLT2, stronger effect = lower value
[6] = S. cerevisiae deletion strains, locus YJR043C, strain POL32, stronger effect = lower value
[7] = S. cerevisiae deletion strains, locus YLR039C, strain RIC1, stronger effect = lower value
[8] = S. cerevisiae deletion strains, locus YLR262C, strain YPT6, stronger effect = lower value
[9] = S. cerevisiae deletion strains, locus YMR263W, strain SAP30, stronger effect = lower value
[10] = S. cerevisiae deletion strains, locus YMR307W, strain GAS1, stronger effect = lower value
[11] = S. cerevisiae deletion strains, locus YPL055C, strain LGE1, stronger effect = lower value

Measured: normalized growth

Cc1cc(I)c(C)cc1I
inactive: S. cerevisiae deletion strains, locus YAL013W, strain DEP1, stronger effect = lower value 1.01 | [1] 0.989 | S. cerevisiae deletion strains, locus YCL061C, strain MRC1, stronger effect = lower value 0.994 | [2] 1.02 | S. cerevisiae deletion strains, locus YDL134C, strain PPH21, stronger effect = lower value 0.986 | [3] 1.04 | [4] 0.966 | S. cerevisiae deletion strains, locus YGR078C, strain PAC10, stronger effect = lower value 1 | [5] 0.805 | S. cerevisiae deletion strains, locus YHR087W, strain rtc3, stronger effect = lower value 0.979 | [6] 0.994 | S. cerevisiae deletion strains, locus YJR075W, strain HOC1, stronger effect = lower value 0.976 | [7] 0.955 | S. cerevisiae deletion strains, locus YLR058C, strain SHM2 (second series), stronger effect = lower value 0.992 | S. cerevisiae deletion strains, locus YLR085C, strain ARP6, stronger effect = lower value 0.953 | [8] 0.872 | S. cerevisiae deletion strains, locus YML094W, strain GIM5, stronger effect = lower value 0.95 | S. cerevisiae deletion strains, locus YMR219W, strain ESC1, stronger effect = lower value 1 | [9] 0.976 | [10] 0.7 | S. cerevisiae deletion strains, locus YNL153C, strain GIM3, stronger effect = lower value 0.984 | S. cerevisiae deletion strains, locus YNL298W, strain CLA4 (second series), stronger effect = lower value 0.935 | S. cerevisiae deletion strains, locus YNL322C, strain KRE1, stronger effect = lower value 1 | S. cerevisiae deletion strains, locus YNR030W, strain Alg12, stronger effect = lower value 0.943 | [11] 0.966 | S. cerevisiae deletion strains, locus YPL241C, strain CIN2, stronger effect = lower value 0.978 | S. cerevisiae deletion strains, locus YPR135W, strain CTF4, stronger effect = lower value 0.925

CCC/C=C1\OC(=O)C2=C1CCC=C2
inactive: S. cerevisiae deletion strains, locus YBR021W, strain FUR4, stronger effect = lower value 0.967 | [1] 1.01 | S. cerevisiae deletion strains, locus YCL029C, strain bik1, stronger effect = lower value 0.978 | S. cerevisiae deletion strains, locus YDL035C, strain GPR1, stronger effect = lower value 0.952 | S. cerevisiae deletion strains, locus YDL074C, strain BRE1, stronger effect = lower value 0.945 | [2] 0.984 | S. cerevisiae deletion strains, locus YDL185W, strain tfp1, stronger effect = lower value 0.986 | S. cerevisiae deletion strains, locus YDL192W, strain arf1, stronger effect = lower value 0.972 | S. cerevisiae deletion strains, locus YDR101C, strain arx1, stronger effect = lower value 0.949 | [3] 1.02 | S. cerevisiae deletion strains, locus YDR162C, strain NBP2, stronger effect = lower value 0.993 | S. cerevisiae deletion strains, locus YDR318W, strain mcm21, stronger effect = lower value 0.998 | S. cerevisiae deletion strains, locus YDR388W, stronger effect = lower value 0.978 | S. cerevisiae deletion strains, locus YDR502C, strain sam2, stronger effect = lower value 0.957 | [4] 1 | S. cerevisiae deletion strains, locus YER110C, stronger effect = lower value 0.971 | S. cerevisiae deletion strains, locus YER155C, strain BEM2, stronger effect = lower value 1.03 | S. cerevisiae deletion strains, locus YER167W, strain BCK2, stronger effect = lower value 0.998 | S. cerevisiae deletion strains, locus YGL078C, strain dbp3, stronger effect = lower value 0.963 | S. cerevisiae deletion strains, locus YGL248W, strain PDE1, stronger effect = lower value 0.975 | S. cerevisiae deletion strains, locus YGR135W, strain pre9, stronger effect = lower value 0.965 | S. cerevisiae deletion strains, locus YGR252W, strain gcn5, stronger effect = lower value 0.974 | [5] 1.02 | S. cerevisiae deletion strains, locus YHR079C, strain IRE1 (second series), stronger effect = lower value 0.987 | S. cerevisiae deletion strains, locus YHR094C, strain hxt1, stronger effect = lower value 0.982 | S. cerevisiae deletion strains, locus YHR129C, strain ARP1, stronger effect = lower value 0.989 | S. cerevisiae deletion strains, locus YHR200W, strain rpn10, stronger effect = lower value 0.986 | S. cerevisiae deletion strains, locus YIL066C, strain RNR3, stronger effect = lower value 0.97 | S. cerevisiae deletion strains, locus YIL073C, strain SPO22, stronger effect = lower value 0.93 | S. cerevisiae deletion strains, locus YIL125W, strain kgd1, stronger effect = lower value 0.973 | S. cerevisiae deletion strains, locus YIR030C, strain dcg1, stronger effect = lower value 0.988 | S. cerevisiae deletion strains, locus YJL095W, strain BCK1, stronger effect = lower value 0.968 | S. cerevisiae deletion strains, locus YJL134W, strain LCB3, stronger effect = lower value 1.01 | S. cerevisiae deletion strains, locus YJL168C, strain set2, stronger effect = lower value 0.986 | S. cerevisiae deletion strains, locus YJL187C, strain SWE1 (second series), stronger effect = lower value 0.99 | [6] 0.956 | S. cerevisiae deletion strains, locus YKL068W, stronger effect = lower value 0.994 | S. cerevisiae deletion strains, locus YKL085W, strain MDH1 (second series), stronger effect = lower value 0.958 | S. cerevisiae deletion strains, locus YKL085W, strain MDH1, stronger effect = lower value 0.958 | S. cerevisiae deletion strains, locus YKR001C, strain vps1, stronger effect = lower value 0.963 | [7] 0.848 | S. cerevisiae deletion strains, locus YLR058C, strain SHM2, stronger effect = lower value 1 | S. cerevisiae deletion strains, locus YLR102C, strain apc9, stronger effect = lower value 0.988 | [8] 0.816 | S. cerevisiae deletion strains, locus YLR268W, strain sec22, stronger effect = lower value 0.953 | S. cerevisiae deletion strains, locus YLR330W, strain CHS5, stronger effect = lower value 1.01 | S. cerevisiae deletion strains, locus YLR342W, strain FKS1 (second series), stronger effect = lower value 0.97 | S. cerevisiae deletion strains, locus YLR371W, strain rom2, stronger effect = lower value 0.998 | S. cerevisiae deletion strains, locus YLR418C, strain cdc73, stronger effect = lower value 0.959 | S. cerevisiae deletion strains, locus YML016C, strain PPZ1, stronger effect = lower value 1 | S. cerevisiae deletion strains, locus YML032C, strain rad52, stronger effect = lower value 1 | S. cerevisiae deletion strains, locus YML124C, strain tub3, stronger effect = lower value 0.987 | S. cerevisiae deletion strains, locus YMR078C, strain ctf18, stronger effect = lower value 0.959 | S. cerevisiae deletion strains, locus YMR223W, strain ubp8, stronger effect = lower value 0.979 | [9] 1 | [10] 1.02 | S. cerevisiae deletion strains, locus YNL067W, strain RPL9B, stronger effect = lower value 0.965 | S. cerevisiae deletion strains, locus YNL233W, strain BNI4, stronger effect = lower value 0.992 | S. cerevisiae deletion strains, locus YNL250W, strain rad50, stronger effect = lower value 1.01 | S. cerevisiae deletion strains, locus YNL271C, strain bni1, stronger effect = lower value 0.971 | S. cerevisiae deletion strains, locus YNL298W, strain CLA4, stronger effect = lower value 0.959 | S. cerevisiae deletion strains, locus YNL307C, strain MCK1, stronger effect = lower value 0.969 | S. cerevisiae deletion strains, locus YNR052C, strain pop2, stronger effect = lower value 1.01 | S. cerevisiae deletion strains, locus YOL012C, strain htz1 1.31 | S. cerevisiae deletion strains, locus YOL147C, strain pex11, stronger effect = lower value 0.986 | S. cerevisiae deletion strains, locus YOR061W, strain CKA2, stronger effect = lower value 0.996 | S. cerevisiae deletion strains, locus YOR069W, strain VPS5, stronger effect = lower value 0.998 | S. cerevisiae deletion strains, locus YOR136W, strain idh2, stronger effect = lower value 0.98 | S. cerevisiae deletion strains, locus YOR144C, strain elg1, stronger effect = lower value 0.987 | S. cerevisiae deletion strains, locus YOR184W, strain ser1, stronger effect = lower value 0.926 | S. cerevisiae deletion strains, locus YOR316C, strain cot1, stronger effect = lower value 0.976 | [11] 0.969 | S. cerevisiae deletion strains, locus YPR119W, strain clb2, stronger effect = lower value 0.983 | S. cerevisiae deletion strains, locus YPR141C, strain kar3, stronger effect = lower value 0.977 | S. cerevisiae deletion strains, locus YPR163C, strain tif3, stronger effect = lower value 0.97 | S. cerevisiae deletion strains, locus YPR167C, strain met16, stronger effect = lower value 0.996 | S. cerevisiae deletion strains, strain wtn01, stronger effect = lower value 0.965 | S. cerevisiae strains, strain wild type, stronger effect = lower value 0.988
active: S. cerevisiae deletion strains, locus YGL086W, strain mad1, stronger effect = lower value 0.929 | S. cerevisiae deletion strains, locus YKL009W, strain mrt4, stronger effect = lower value 0.868
